Results reported in PubChem BioAssay (NCI).
Compounds without any hit were thinned out: in the full panel of roughly 83,000, 20% have a hit.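 Percent growth is the endpoint: 0 to 100 indicates growth inhibition (40 means 60% inhibition), 0 means no net growth, and negative values indicate cell death.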 Unmarked numbers belong to inactive results. Activity calls are given as the source filed them. How the source made its calls: active means growth percent below 10; inactive means the rest.

system: SK-MEL-2 melanoma; test: NCI-60 one-dose screen, 48 h (100 = growth as untreated, 0 = no growth, -100 = all killed); conditions: 10 µM unless noted

SMILES | growth
O=C1/C(=C/c2ccc(F)cc2)CN(C(=O)CCN2CCC(=NO)CC2)C/C1=C\c1ccc(F)cc1 | -14% (active)
CC/C=C\C[C@H](O)C/C=C1/C(=O)C=C[C@@H]1C/C=C\CCCC(N)=O | 13.9%
CC/C=C\C[C@H](F)C/C=C1/C(=O)C=C[C@@H]1C/C=C\CCCC(=O)OC | 41%
Nc1nc2c(c3ncccc13)C(c1ccc(Cl)c(Cl)c1)Cc1ncccc1-2 (stereo unspecified) | 18.4%
Cn1c(=O)c2c(ncn2CC[N+](C)(C)C)n(C)c1=O | 99.7%
O=C(O)c1cccc2c1-c1ccccc1C2=O | 98.4%
CCOC(=O)C(C#N)C1CCCCC1 (stereo unspecified) | 107%
CCCCNP1(NCCCC)=NP(NCCCC)(NCCCC)=NP(NCCCC)(NCCCC)=NP(NCCCC)(NCCCC)=N1 | -23.1% (active)
CC(=O)C1=C(O)C=C2Oc3c(C(=O)/C=C/c4cc(C(F)(F)F)cc(C(F)(F)F)c4)c(O)c(C)c(O)c3[C@]2(C)C1=O | -49.7% (active)
COc1ccc(OCC(=O)Nc2ccc(-c3nc4ccccc4s3)cc2C)cc1 | 94.1%
CCCCCCCCCC(=O)Oc1ccc(/C(=C(/C)c2ccccc2)c2ccc(OCCN3CCCC3)cc2)cc1 | -31.5% (active)
COc1cccc(-c2nc3sccn3c2-c2ccnc(NCCCNS(=O)(=O)c3ccc(Cl)cc3)c2)c1 | 45.3%
CC/C=C\C[C@H](O)C/C=C1/C(=O)C=C[C@@H]1C/C=C\CCCC(=O)NC | 16.1%
COc1cccc(/C=C\C(=O)c2ccccc2)c1 | 105%
C=C1CC2(OC1=O)C(=O)Nc1ccccc12 (stereo unspecified) | 92.5%
Cc1ccc2c(c1)C(=O)/C(=C/c1ccc(OCC(=O)c3ccccc3)cc1)O2 | 77.8%
CCN(C(=O)CN1CCN(c2cc3c(cc2F)c(=O)c(C(=O)O)cn3C2CC2)CC1)c1nc(-c2ccc(OC)cc2)cs1 | 79.2%
CS(CCCCN=C=S)=NC(=O)c1c(F)c(F)c(F)c(F)c1F (stereo unspecified) | 94.2%
Cc1ccccc1CCO | 86.3%

SMILES | growth
O=C(O)c1c([N+](=O)[O-])cnc2ccccc12 | 102%
CC(=O)C1=C(O)C=C2Oc3c(C(=O)/C=C/c4cc(Cl)cc(Cl)c4)c(O)c(C)c(O)c3[C@]2(C)C1=O | -62.8% (active)
COc1cc(NC(N)=NCC(C)(C)COc2ccc(C(F)(F)F)cc2)cnc1C#N | 77.3%
CC1=CC(=O)CC(C)(C)[C@@]1(O)/C=C/[C@@H](C)O | 112%
OC(c1cc(-c2ccccc2)nc2ccc(Cl)cc12)C1CCCCN1 (stereo unspecified) | 89.2%
CCC(=O)OCc1cccc(OC)c1 | 111%
CCCCCCCCCCCCCC(=O)C(C)N (stereo unspecified) | 72.5%
CC1=C(C)C(=O)OC([C@](C)(O)[C@]2(O)CC[C@@]3(O)[C@@H]4C[C@H]5O[C@]56CC=CC(=O)[C@]6(C)[C@H]4CC[C@]23COC(=O)c2ccc(C)o2)C1 (stereo partly specified) | -63% (active)
C=C1CC[C@@H]2[C@](C)(COC(C)=O)[C@H](OC(C)=O)CC[C@@]2(C)[C@@H]1CC(Nc1ccc(S(=O)(=O)Nc2ccc(Cl)nn2)cc1)C1=CCOC1=O (stereo partly specified) | 58.3%
CC(C)[C@H]1COC(=O)N1[C@@H]1C(=O)N([C@@H](CCC(=O)N2CCN(C3CCCC3)CC2)C(=O)N[C@@H]2CCCc3ccccc32)[C@@H]1/C=C/c1cccc(Br)c1 | -7.94% (active)
Cc1cc(Cl)ccc1Nc1nc(C(F)(F)F)ccc1C(=O)N/N=C/c1ccc(F)cc1 | -5.51% (active)
Cn1c(=O)c2[nH]c(C(O)C(O)C(O)C(O)CO)nc2n(C)c1=O (stereo unspecified) | 104%
C(=N\Nc1ccccn1)/c1ccccn1 | 48.9%
COc1cccc(-c2cn3c(ccc4ccccc43)n2)c1 | 22.1%
COc1ccc2c(c1)C(=O)/C(=C/c1cccc(OCC(=O)Nc3nc4c(s3)CCCC4)c1)O2 | -67.3% (active)
c1ccc(-c2nc(N3CCOCC3)c3c4c(sc3n2)CCCCC4)nc1 | 61.7%
COc1ccc(-c2cn3c(ccc4ccccc43)n2)cc1 | 109%
COc1cc(OC)c(/C=C/C(=O)c2c(OC)cc(OC)cc2OC)c(OC)c1 | 6.13% (active)
COc1ccc(-c2cc(-c3ccc(N(C)C)cc3)nc(NC(=O)c3ccncc3)n2)cc1 | 116%

system: EKVX NSCLC; test: as above; conditions: 10 µM unless noted

SMILES | growth
O=C1/C(=C/c2ccc(F)cc2)CN(C(=O)CCN2CCC(=NO)CC2)C/C1=C\c1ccc(F)cc1 | -21.4% (active)
CC/C=C\C[C@H](O)C/C=C1/C(=O)C=C[C@@H]1C/C=C\CCCC(N)=O | 23.6%
CC/C=C\C[C@H](F)C/C=C1/C(=O)C=C[C@@H]1C/C=C\CCCC(=O)OC | 31.6%
Nc1nc2c(c3ncccc13)C(c1ccc(Cl)c(Cl)c1)Cc1ncccc1-2 (stereo unspecified) | 44.5%
Cn1c(=O)c2c(ncn2CC[N+](C)(C)C)n(C)c1=O | 94.6%
O=C(O)c1cccc2c1-c1ccccc1C2=O | 90.3%
CCOC(=O)C(C#N)C1CCCCC1 (stereo unspecified) | 94.9%
CCCCNP1(NCCCC)=NP(NCCCC)(NCCCC)=NP(NCCCC)(NCCCC)=NP(NCCCC)(NCCCC)=N1 | -17.2% (active)
CC(=O)C1=C(O)C=C2Oc3c(C(=O)/C=C/c4cc(C(F)(F)F)cc(C(F)(F)F)c4)c(O)c(C)c(O)c3[C@]2(C)C1=O | -33.9% (active)
COc1ccc(OCC(=O)Nc2ccc(-c3nc4ccccc4s3)cc2C)cc1 | 65%
CCCCCCCCCC(=O)Oc1ccc(/C(=C(/C)c2ccccc2)c2ccc(OCCN3CCCC3)cc2)cc1 | 44.1%
COc1cccc(-c2nc3sccn3c2-c2ccnc(NCCCNS(=O)(=O)c3ccc(Cl)cc3)c2)c1 | 47.8%
CC/C=C\C[C@H](O)C/C=C1/C(=O)C=C[C@@H]1C/C=C\CCCC(=O)NC | 23.8%
COc1cccc(/C=C\C(=O)c2ccccc2)c1 | 90.7%
C=C1CC2(OC1=O)C(=O)Nc1ccccc12 (stereo unspecified) | 74.4%
Cc1ccc2c(c1)C(=O)/C(=C/c1ccc(OCC(=O)c3ccccc3)cc1)O2 | 90.2%
CCN(C(=O)CN1CCN(c2cc3c(cc2F)c(=O)c(C(=O)O)cn3C2CC2)CC1)c1nc(-c2ccc(OC)cc2)cs1 | 58.9%
CS(CCCCN=C=S)=NC(=O)c1c(F)c(F)c(F)c(F)c1F (stereo unspecified) | 97.8%
Cc1ccccc1CCO | 105%

SMILES | growth
O=C(O)c1c([N+](=O)[O-])cnc2ccccc12 | 58.2%
CC(=O)C1=C(O)C=C2Oc3c(C(=O)/C=C/c4cc(Cl)cc(Cl)c4)c(O)c(C)c(O)c3[C@]2(C)C1=O | -15.6% (active)
COc1cc(NC(N)=NCC(C)(C)COc2ccc(C(F)(F)F)cc2)cnc1C#N | 70.5%
CC1=CC(=O)CC(C)(C)[C@@]1(O)/C=C/[C@@H](C)O | 91.6%
OC(c1cc(-c2ccccc2)nc2ccc(Cl)cc12)C1CCCCN1 (stereo unspecified) | 63%
CCC(=O)OCc1cccc(OC)c1 | 91.3%
CCCCCCCCCCCCCC(=O)C(C)N (stereo unspecified) | 5.65% (active)
CC1=C(C)C(=O)OC([C@](C)(O)[C@]2(O)CC[C@@]3(O)[C@@H]4C[C@H]5O[C@]56CC=CC(=O)[C@]6(C)[C@H]4CC[C@]23COC(=O)c2ccc(C)o2)C1 (stereo partly specified) | -46.9% (active)
C=C1CC[C@@H]2[C@](C)(COC(C)=O)[C@H](OC(C)=O)CC[C@@]2(C)[C@@H]1CC(Nc1ccc(S(=O)(=O)Nc2ccc(Cl)nn2)cc1)C1=CCOC1=O (stereo partly specified) | 87.3%
CC(C)[C@H]1COC(=O)N1[C@@H]1C(=O)N([C@@H](CCC(=O)N2CCN(C3CCCC3)CC2)C(=O)N[C@@H]2CCCc3ccccc32)[C@@H]1/C=C/c1cccc(Br)c1 | 48.2%
Cc1cc(Cl)ccc1Nc1nc(C(F)(F)F)ccc1C(=O)N/N=C/c1ccc(F)cc1 | 16.7%
Cn1c(=O)c2[nH]c(C(O)C(O)C(O)C(O)CO)nc2n(C)c1=O (stereo unspecified) | 103%
C(=N\Nc1ccccn1)/c1ccccn1 | 25.8%
COc1cccc(-c2cn3c(ccc4ccccc43)n2)c1 | 20.8%
COc1ccc2c(c1)C(=O)/C(=C/c1cccc(OCC(=O)Nc3nc4c(s3)CCCC4)c1)O2 | -72.6% (active)
c1ccc(-c2nc(N3CCOCC3)c3c4c(sc3n2)CCCCC4)nc1 | 50.1%
COc1ccc(-c2cn3c(ccc4ccccc43)n2)cc1 | 72.1%
COc1cc(OC)c(/C=C/C(=O)c2c(OC)cc(OC)cc2OC)c(OC)c1 | 38.2%
COc1ccc(-c2cc(-c3ccc(N(C)C)cc3)nc(NC(=O)c3ccncc3)n2)cc1 | 99.8%
